# Test results as given in patent US20180258417, “RAPID CHARACTERIZATION OF CAS ENDONUCLEASE SYSTEMS, PAM SEQUENCES AND GUIDE RNA ELEMENTS” (PIONEER HI-BRED INTERNATIONAL, INC., published 2018).
# T1: Blat Cas9 (Brevibacillus laterosporus SSP360D4)
# T1 chain: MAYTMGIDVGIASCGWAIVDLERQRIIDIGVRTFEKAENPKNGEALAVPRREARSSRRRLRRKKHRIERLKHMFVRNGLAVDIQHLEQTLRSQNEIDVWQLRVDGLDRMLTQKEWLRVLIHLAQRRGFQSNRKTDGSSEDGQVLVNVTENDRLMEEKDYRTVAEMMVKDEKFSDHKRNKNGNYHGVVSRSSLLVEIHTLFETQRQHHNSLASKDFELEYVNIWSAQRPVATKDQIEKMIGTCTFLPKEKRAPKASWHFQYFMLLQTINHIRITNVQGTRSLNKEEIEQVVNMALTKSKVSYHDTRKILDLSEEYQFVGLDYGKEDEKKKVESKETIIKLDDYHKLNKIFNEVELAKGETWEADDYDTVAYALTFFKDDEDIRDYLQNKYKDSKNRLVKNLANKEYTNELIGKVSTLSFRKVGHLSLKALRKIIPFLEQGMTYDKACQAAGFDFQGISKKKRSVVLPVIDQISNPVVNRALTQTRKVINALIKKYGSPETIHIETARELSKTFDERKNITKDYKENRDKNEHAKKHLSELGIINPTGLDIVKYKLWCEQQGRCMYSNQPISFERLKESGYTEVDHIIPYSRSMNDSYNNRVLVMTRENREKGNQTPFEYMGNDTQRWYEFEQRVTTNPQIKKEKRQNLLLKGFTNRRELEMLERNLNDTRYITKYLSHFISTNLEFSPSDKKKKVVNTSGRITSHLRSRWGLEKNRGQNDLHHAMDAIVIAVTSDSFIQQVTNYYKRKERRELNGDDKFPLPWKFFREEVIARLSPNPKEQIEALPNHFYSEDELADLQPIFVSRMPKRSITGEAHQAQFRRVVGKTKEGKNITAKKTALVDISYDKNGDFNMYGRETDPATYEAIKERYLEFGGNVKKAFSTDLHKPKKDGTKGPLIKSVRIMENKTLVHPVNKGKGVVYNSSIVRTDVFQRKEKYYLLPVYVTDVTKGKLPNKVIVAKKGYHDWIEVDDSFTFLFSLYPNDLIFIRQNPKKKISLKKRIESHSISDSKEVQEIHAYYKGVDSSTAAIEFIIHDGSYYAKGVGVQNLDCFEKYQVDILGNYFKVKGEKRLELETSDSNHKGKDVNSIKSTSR
# B1: Blat sgRNA direct ; T1 + GTCCCGCA PAM (ssRNA ; dsDNA)
# RNA: GGGCGCUAAAGAGGAAGAGGACAGCUAUAGUUCCUUACUGAAAGGUAAGUUGCUAUAGUAAGGGCAACAGACCCGAGGCGUUGGGGAUCGCCUAGCCCGUUUUUACGGGCUCUCCCCAUAUUCAAAAUAAUGACAGACGAGCACCUUGGAGCAUUUAUUUCCGAGGUGCUUUUUUUU
# DNA 1: CGCTAAAGAGGAAGAGGACAGTCCCGCA
# DNA 2: TGCGGGACTGTCCTCTTCCTCTTTAGCG
# modifications: [NONE]
# B2: Blat sgRNA direct ; T1 + GTCCCGAC PAM (ssRNA ; dsDNA)
# RNA: B1 RNA
# DNA 1: CGCTAAAGAGGAAGAGGACAGTCCCGAC
# DNA 2: GTCGGGACTGTCCTCTTCCTCTTTAGCG
# What was measured:
# [1] = target: T1, Blat Cas9; assay: cleavage_in_vitro; PAM position 7 A to C; 10 mM MgCl2, 15 C; details: tags: C-terminal His (pBAD24-CHis)
# Text: (§1) To validate the PAM specificity for Blat Cas9, plasmids were engineered to contain mutations ([…] (reference), […], […], […], […], […] with mutations shown in bold and underlined, FIG. 39) in the most conserved residues of the PAM immediately downstream of a 20 base pair region matching the variable targeting domain T1 (SEQ ID NO: 141). In vitro cleavage reactions with the various PAM sequences were initiated by mixing supercoiled plasmid DNA with pre-assembled Blat Cas9-sgRNA complex (1:1 v/v ratio) at 15° C. The final reaction mixture contained 3 nM plasmid, 50 nM Cas9, 10 mMTris-HCl (pH 7.5 at 37° C.), 100 mM NaCl, 1 mM DTT and 10 mM MgCl2 in a 100 μI reaction volume. Aliquots were removed at timed intervals and quenched with phenol/chloroform. The aqueous phase was mixed with 3× loading dye solution (0.01% (w/v) bromophenol blue and 75 mM EDTA in 50% (v/v) glycerol) and reaction products analyzed by agarose gel electrophoresis. The amount of supercoiled (SC) form was evaluated by densitometric analysis of ethidium bromide stained gels using the software ImageJ. Values of reaction rate constants were obtained as described by Szczelkun, et al., (2014) Proc. Natl. Acad. Sci. USA 111:9798-9803). Replacement of the C nucleotide at the 5th position abolished plasmid DNA cleavage confirming its key role in Blat Cas9 PAM recognition (FIG. 39).
# [2] = target: T1, Blat Cas9; assay: cleavage_in_vitro; PAM position 8 A to C; 10 mM MgCl2, 15 C; details: tags: C-terminal His (pBAD24-CHis)
# Text: as §1
Binder,cleavage rate decrease vs reference PAM [1] [fold decrease in rate],binding signal [2] [fold decrease in rate]
B1,43,–
B2,–,12
